# RmlCD inh mix – RmlC and RmlD coupled enzyme inhibitors, primary screen, biochemical, 384-well, compound mixtures, retest; AID 1532, 2009; inhibition, % at 5.5 µM; RmlC/RmlD coupled enzyme inhibition, 384-well mixture HTS; actives 0.39% (n = 110,000); in the data active = inhibition above about 30%, passing the limit was not always enough
# HIV RNase H inh-1 – HIV-1 RT RNase H inhibitors, primary screen, biochemical, fluorescence; AID 565, 2006; actives 1.9% (n = 65,000); RT-RNase H RNA/DNA duplex cleavage; inhibition, % at 10 µM; in the data active = inhibition above about 50%
# HIV RNase H inh-2 – HIV-1 RT RNase H inhibitors, retest, confirmation, biochemical; shares compounds with HIV RNase H inh-1; inhibition, % at 10 µM; Recombinant RT RNase H, fluorescent RNA/DNA duplex cleavage; actives 39% (n = 1,000); in the data active = inhibition above about 48%
# Numbers without * were called inactive; ? = inconclusive; / = not tested or not shown. This is one part of a sample in which hits are shown more often than they occur.
SMILES,RmlCD inh mix,HIV RNase H inh-1,HIV RNase H inh-2
COc1cc(/C(C#N)=C/c2ccccc2)c([N+](=O)[O-])cc1OC,1.1,/,/
Nn1c(N2CCCCC2)nc2ccccc21,-9.4,/,/
C/C=C/Cn1c(SC)nc2c1c(=O)[nH]c(=O)n2C,12.4,76.8*,?
Cc1ccccc1NC(=O)c1nc[nH]c1C(=O)NCc1ccccc1,-40.0,-19.7,/
CCOC(=O)C1=C(C)N=c2s/c(=C3\C(=O)Nc4ccccc43)c(=O)n2C1c1ccc2c(c1)OCO2 (stereo not drawn),6.2,85.9*,67.3*
Cc1cccc(C(=O)OCC(=O)Nc2ccc(N3CCCCC3)cc2)c1O,-13.9,88.5*,53.3*
CC(C)OC(=O)c1c(N)n(Cc2ccco2)c2nc3ccccc3nc12,33.9,8.7,/
CC(=O)O[C@@H]1[C@@]2(C)O[C@H]2CC[C@]23O[C@H]2[C@H](OC3=O)C2=C(C)C(=O)O[C@@]21O,-13.6,/,/
COc1ccc(C2C=C(c3ccccc3)Nc3nc(CCCO)nn32)cc1 (stereo not drawn),23.9,6.5,/
CN1CCN(C2=C(Cl)C(=O)N(CCc3ccccc3)C2=O)CC1,36.1,1.4,/
CN(C(=O)c1cccnc1)c1nnc(-c2cnccn2)s1,4.5,-4.8,/
COc1ccc2[nH]c3nc(SCc4nnc(-c5ccc(C)cc5)o4)nnc3c2c1,8.8,59.8*,8.0
Cc1nn(-c2ccccc2)c(Cl)c1C(=O)Nc1nnc(C2CCCC2)s1,11.7,-18.6,/
COc1cc2[nH]c(=O)n(CCCCCC(=O)N3CCN(c4ccccc4)CC3)c(=O)c2cc1OC,13.4,/,/
CCCCN(CC(=O)Nc1c(C)cccc1CC)C(=O)SCC,10.4,/,/
O=C(c1ccco1)N1CCN(C(=O)c2cc(-c3ccccn3)nc3ccc(Cl)cc23)CC1,-8.8,69.1*,1.2
COc1cc2[nH]c(=O)n(CCC(=O)N3CCN(c4cccc(C)c4C)CC3)c(=O)c2cc1OC,8.7,61.1*,45.7
CCCC(=O)N(CCN(C(=O)CCC)c1ccccc1)c1ccccc1,11.8,/,/
C=C1CCC(C)C(C)(CCC2=CCOC2=O)C/C=C\C=C/1C(=O)O (stereo not drawn),3.8,/,/
CCOC(=O)CCc1c(C)nc(SCC(=O)O)c(C#N)c1C,-16.2,70.3*,11.7
Cc1csc(Sc2ccc([N+](=O)[O-])cc2C(=O)OCC(=O)NC(=O)NC(C)(C)C)n1,-14.5,/,/
COc1ccccc1NS(=O)(=O)c1cc(Cl)ccc1OC,-9.0,-81.9,/
Cc1ccccc1NS(=O)(=O)c1cc(S(C)(=O)=O)ccc1Cl,-9.5,-0.3,/
COc1ccc(C(=O)Oc2ccc3oc(=O)sc3c2)cc1,-1.2,/,/
Cc1ccc(-c2nnc3sc(-c4ccc5c(c4)OCCO5)nn23)cc1,/,1.2,/
SMILES,RmlCD inh mix,HIV RNase H inh-1,HIV RNase H inh-2
Cc1cccn2c(=O)c(C=Nc3ccccc3)c(NCCO)nc12,36.6*,-29.4,/
O=C1CC(c2ccccc2)Cc2nc(N3CCc4ccccc43)ncc21 (stereo not drawn),-2.0,78.2*,93.8*
COc1ccc(S(=O)(=O)NCCSCc2ccco2)cc1Cl,2.2,-76.2,/
O=C1C(Cl)=C(N2CCCCCC2)C(=O)N1c1ccccc1,6.5,56.8*,/
CC1CCN(c2nc(-c3ccco3)c3c(c2C#N)CC(C)(C)OC3)CC1,-11.3,34.6,/
CCOC(=O)c1c(C)[nH]c(C(=O)CSc2nc3ccccc3o2)c1C,4.4,90.0*,68.9*
N#Cc1cc2c(=O)n3ccccc3nc2n(CCN2CCOCC2)c1=O,/,-14.0,/
COc1ccc(C2=NCC(CSc3nnc(-c4ccc5c(c4)OCO5)o3)S2)cc1 (stereo not drawn),-10.0,-22.6,/
CCCOc1ccc(N2C(=O)CC(N(O)c3ccccc3)C2=O)cc1 (stereo not drawn),10.3,-11.2,/
C#CCOCCOCCOCCNc1nc(N2CCN(C(=O)Cn3cc(CC(C)O)nn3)CC2)nc(N2CCN(C(=O)[C@H](C)n3cc(CCCN=C(N)N)nn3)CC2)n1 (stereo partly drawn),1.4,/,/
O=C(C1=C[C@H](c2ccccc2)C[C@H](OCc2ccc(CO)cc2)O1)N1CCOCC1,7.3,/,/
C=C(C)C(=O)OC1(C(F)(F)F)Oc2cc(C)ccc2NC1=O (stereo not drawn),4.9,/,/
COc1ccc(C(=O)NCCCc2nc3ccccc3n2Cc2ccccc2C)cc1OC,-10.6,/,/
COc1ccc(-n2c(N)c(C(=O)NCc3ccco3)sc2=S)cc1,6.6,/,/
COc1ccc(NC(=O)c2nc[nH]c2C(=O)Nc2ccccc2C)cc1,-0.9,-75.7,/
CC1=C(C(=O)Nc2ccc(Cl)cc2)C(c2cccs2)n2nnnc2N1 (stereo not drawn),4.4,72.9*,4.9
CCOc1ccc(C2SCC(=O)Nc3c2c(=O)[nH]n3C2CCCCCC2)cc1 (stereo not drawn),79.2,57.5*,4.0
CCn1c(COc2ccccc2)nnc1SCC(=O)NC1CCCCC1,6.1,62.7*,25.6
O=C(O)c1cc2c(s1)-c1ccccc1OC2,?,-1.5,/
O=C(O)c1ccc(Cl)c2c1C1C=CCC1C(c1ccccn1)N2 (stereo not drawn),8.6,83.3*,-1.6
O=C(NC(=O)c1ccc(Cl)cc1)Nc1cc(N2CCCCC2)ncn1,/,75.5*,98.8*
COCCNC(=O)c1c(N)n(CCC(C)C)c2nc3ccccc3nc12,-152.6,/,/
CCn1cc(C(=O)NCc2ccco2)c(=O)c2cc(S(=O)(=O)N3CCc4ccccc4C3)ccc21,-0.4,65.1*,63.1*
Cn1c(N2CCOCC2)nc(-c2ccccc2)c1-c1ccccc1,4.2,-22.1,/
COC(=O)c1cc(Br)c(=O)n(-c2cccc(F)c2)c1,5.3,/,/
SMILES,RmlCD inh mix,HIV RNase H inh-1,HIV RNase H inh-2
Cc1cc(NCCCN(C)C)n2nc(-c3cccs3)cc2n1,-10.2,/,/
CCCCNC(=O)c1cc2c(=O)n3cccc(C)c3nc2n(Cc2ccccc2)c1=N,6.1,0.2,/
Cc1ccc(-c2nnn(CC(=O)N(Cc3cccs3)C(C(=O)NC3CCCC3)c3ccco3)n2)o1 (stereo not drawn),-6.6,-4.7,/
CC(C)(C)c1cc(C(c2cccnc2)N2CCN(CCO)CC2)cc(C(C)(C)C)c1O (stereo not drawn),10.1,82.7*,-4.9
Cc1ccc(C2CC(c3ccccc3)=NN2C(=S)Nc2ccccc2)o1 (stereo not drawn),-4.7,/,/
COc1cc(Cl)c(C)cc1NC(=O)CSc1nnc(-c2ccccn2)n1Cc1ccco1,18.4,15.4,/
CC(C)(C)c1ccc(S(=O)(=O)N2CC(=O)Nc3ccccc32)cc1,-8.8,/,/
Cc1ccc(-c2nc3cnccn3c2Nc2c(C)cccc2C)o1,-13.1,/,/
C/C=C/C(=O)Nc1cccc(C2=NOC3(C2)C[C@H](C(N)=O)N(C(=O)c2ccccc2C(=O)c2ccccc2)C3)c1 (stereo partly drawn),-6.2,/,/
COC(=O)c1ccc(CC(=O)c2c(C)cc(O)cc2O)o1,-13.0,-10.7,/
CCCCOC(=O)C(C)Nc1n[nH]c(=S)[nH]c1=O (stereo not drawn),-9.4,/,/
COc1cc(/C=N/Nc2nn3cnnc3c3ccccc23)ccc1O,15.2,/,/
S=C1SCN(Cc2ccccn2)CN1Cc1ccco1,7.1,52.3*,/
COC(=O)CSc1nc2cc(C)ccc2cc1C#N,5.6,1.8,/
Cc1c(NC(=O)C(C)Sc2nc3ccccc3c(=O)n2CCO)c(=O)n(-c2ccccc2)n1C (stereo not drawn),-2.4,0.4,/
CC(=O)NC1(c2cccc(F)c2)CCN(C(=O)Nc2ccc(C#N)cc2)CC1,1.6,-10.3,/
CCOc1ccc(/C=N/n2c(SC)nnc2-c2ccccc2)cc1OCC,12.7,/,/
